SMILES strings stand for the structures. Activity calls are given as the source filed them. Rule for the calls: active = hit-call score of the fitted dose curve at least 0.9, where 1 is the maximum; inactive = score below 0.9.

In the experiment the target is CCAAT/enhancer-binding protein beta (Homo sapiens) (UniProt P17676). Description: ATG_C_EBP_CIS: Attagene CIS-FACTORIAL HepG2 Assay for human CCAAT/Enhancer Binding Protein (C/EBP) beta (AID 2282927). Conditions: HepG2 Attagene cis-factorial transcription factor reporter; actives raise or lower the signal. The method, then: ATG_CIS is a cell-based, multiplexed-readout assay that uses HepG2, a human liver cell line, with measurements taken at 24 hours after chemical dosing in a 24-well plate.ATG_C_EBP_CIS is one of 52 assay component(s) measured or calculated from the ATG_CIS assay. It is designed to make measurements of mRNA induction, a form of inducible reporter, as detected with fluorescence intensity signals by Reverse transcription polymerase chain reaction (RT-PCR) and Capillary electrophoresis technology.Data from the assay component ATG_C_EBP_CIS was analyzed into 1 assay endpoint. This assay endpoint, ATG_C_EBP_CIS, was analyzed with bidirectional fitting relative to DMSO as the negative control and baseline of activity. Using a type of inducible reporter, measures of mRNA for gain or loss-of-signal activity can be used to understand the reporter gene at the transcription factor-level as they relate to the gene CEBPB. Furthermore, this assay endpoint can be referred to as a primary readout, because this assay has produced multiple assay endpoints where this one serves a reporter gene function. To generalize the intended target to other relatable targets, this assay endpoint is annotated to the dna binding intended target family, where the subfamily is basic leucine zipper.
CCAAT/enhancer-binding protein beta (Homo sapiens), sequence (P17676 whole entry, looked up): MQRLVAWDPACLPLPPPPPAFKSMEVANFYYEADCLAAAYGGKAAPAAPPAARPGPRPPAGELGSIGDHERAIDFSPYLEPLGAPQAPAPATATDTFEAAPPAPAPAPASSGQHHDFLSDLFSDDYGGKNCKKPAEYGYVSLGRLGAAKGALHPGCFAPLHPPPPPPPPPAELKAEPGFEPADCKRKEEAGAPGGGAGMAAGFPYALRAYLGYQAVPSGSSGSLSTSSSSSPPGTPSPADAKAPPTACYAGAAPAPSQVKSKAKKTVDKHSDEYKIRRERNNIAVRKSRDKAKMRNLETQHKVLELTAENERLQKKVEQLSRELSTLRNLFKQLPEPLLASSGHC
Human liver HepG2 cells are transiently transfected with multiple reporter transcription units (MRTUs) in 6-well plates using FuGene 6 reagent (Roche; 3 ml FuGene/1 mg DNA). The MRTU constructs are regulated by a cis-regulating element (promoter). […] A major difference between the CIS and TRANS system is that in CIS activities of endogenous TFs are measured, whereas the TRANS assay evaluates changes in activities of exogenous, chimeric NR-Gal4 proteins. […] At the end of 24 hour incubation, total RNA was isolated using TriZol reagent (Invitrogen). The isolated RNA is then reverse-transcribed using oligo(dT) primer and Mo-MLV reverse transcriptase (Invitrogen) with DNAse I (Ambion) treatment for 30 min. The one-tenth of the produced cDNA was amplified by PCR using Taq DNA polymerase (Invitrogen) and two reporter sequence-specific primers. The PCR products were fluorescently labeled by primer extension with 6-arboxyfluorescein (6-FAM) 5'-labeled reporter sequence-specific primer (2 min at 95 C, 20 s at 68 C and 10 min at 72 C) and these products were digested with 5U of HpaI (New England Biolabs) for 2h at 37 C. The fragments were purified using Qiaquick PCR columns (Qiagen), analyzed on an ABI 3130xL genetic analyzer (Applied Biosystems) with peak positions identified by using a set of X-rhodamine (ROX)-labeled MapMarker1000 molecular weight standards (BioVentures). The raw capillary electrophoresis data was processed using Attagraph software (Attagene).
In the case of `O=C(Cc1ccccc1)OCCc1ccccc1`, the outcome was inactive.

For the compound `Cc1ccccc1OP(=O)(Oc1ccccc1)Oc1ccccc1`, the result was inactive.

Regarding `Nc1ncn[nH]1`, the result was inactive.

Consider `OC(Cc1ccccc1Cl)(Cn1cncn1)C1(Cl)CC1` (stereo not given), for which the outcome was inactive.

For the compound `CC(C)[C@H](C(=O)OC(C#N)c1cccc(Oc2ccccc2)c1)c1ccc(OC(F)F)cc1` (stereo not given in full), the outcome was inactive.

`C=CCc1ccccc1O`: the outcome was inactive.

For `CC(c1ccc(O)cc1)c1ccc(O)cc1`, the result was inactive.

In the case of `CCCCCCCCCCBr`, the result was inactive.

Consider `Fc1cccc(Cl)c1CCl`, for which the outcome was inactive.

With `BrCC(Br)c1ccccc1` (stereo not given), the outcome was inactive.

Turning to `O=[N+]([O-])c1c2ccccc2cc2ccccc12`, the result was inactive.

As to `Cl[C@H]1OCCO[C@@H]1Cl`, the result was inactive.

Consider `NC(=O)c1ccc(N)nc1`, for which the outcome was inactive.

As to `O=C/C(Cl)=C(/Cl)C(=O)O`, the outcome was inactive.

For the compound `CC(c1ccccc1)(c1ccc(O)cc1)c1ccc(O)cc1`, the result was inactive.

Take `NNCCO`: the outcome was inactive.

For the compound `Nc1nc(N)nc(Cl)n1`, the result was inactive.

Turning to `O=NN1CCCCCCC1`, the result was inactive.

`CN(C1CCCCC1)C1CCCCC1`: the outcome was inactive.

On to `O=S1OC[C@@H]2[C@H](CO1)[C@]1(Cl)C(Cl)=C(Cl)[C@@]2(Cl)C1(Cl)Cl` (stereo not given in full), for which the result was inactive.

In the case of `O=C(NC(=O)c1c(F)cccc1F)Nc1ccc(Cl)cc1`, the result was inactive.

Regarding `O=S(=O)(Oc1ccc(Cl)cc1)c1ccc(Cl)cc1`, the result was inactive.

`CC(C)O.CC(C)O.OCCN(CCO)CCO.OCCN(CCO)CCO.[Ti]`: the outcome was inactive.

In general, AC50 refers to the concentration at which the activity in the assay is half-maximal. On to `CCC[CH2][Sn]([Cl])([Cl])[CH2]CCC`, for which the AC50 was 330 nM (active).

Turning to `Cc1cc(C(C)(C)c2ccc(O)c(C)c2)ccc1O`, the outcome was inactive.

Take `c1cc[c]([Sb]([c]2ccccc2)[c]2ccccc2)cc1`: the outcome was inactive.

Take `C=CCOC(F)(C(F)(F)F)C(F)(F)F`: the result was inactive.

Turning to `CCOC(=O)OC1=C(c2cc(C)ccc2C)C(=O)NC12CCC(OC)CC2` (stereo not given), the result was inactive.

For the compound `COC(=O)c1cc(Oc2ccc(Cl)cc2Cl)ccc1[N+](=O)[O-]`, the result was inactive.

Turning to `O=C(O)COc1ccc(Cl)cc1`, the result was inactive.

As to `c1ccc2sc(SNC3CCCCC3)nc2c1`, the outcome was inactive.

Regarding `O=C1c2ccccc2C(=O)C1C(=O)C(c1ccccc1)c1ccc(Cl)cc1` (stereo not given), the result was inactive.

`c1csc(-c2ccc(-c3cccs3)s2)c1`: the outcome was inactive.

For `Cc1cc(Cl)ccc1N`, the result was inactive.

As to `O=C(NC(=O)c1c(F)cccc1F)Nc1cc(Cl)c(Oc2ncc(C(F)(F)F)cc2Cl)c(Cl)c1`, the result was inactive.

As for `O=C(O)c1cc(I)cc(I)c1I`, the result was inactive.

Take `COCCl`: the result was inactive.

Turning to `CC(C)(COCC1CO1)COCC1CO1` (stereo not given), the outcome was inactive.

Regarding `CC(=O)CN(CC(C)=O)N=O`, the result was inactive.

For `C[C@]12CC[C@@H](O)C[C@@H]1CC[C@@H]1[C@@H]2CC[C@]2(C)C(=O)CC[C@@H]12`, the outcome was inactive.

Values taken from PubChem BioAssay (EPA / NIEHS).
